G9a block = inhibitors of human histone lysine methyltransferase G9a; AID 504332; Q96KQ7; 8.8% of 350,000 active; G9a H3K9 monomethylation, AlphaScreen, 2 h; Potency, µM (doses to about 102 µM), for inactives: top-dose activity, negative = inhibition, hits mostly inhibitors; also: % is scaled to controls: 0 for no effect and ±100 for the full control effect; nearly all actives have a fitted effect of over 75% in size
Target sequence (Q96KQ7 913-1193 limits assumed): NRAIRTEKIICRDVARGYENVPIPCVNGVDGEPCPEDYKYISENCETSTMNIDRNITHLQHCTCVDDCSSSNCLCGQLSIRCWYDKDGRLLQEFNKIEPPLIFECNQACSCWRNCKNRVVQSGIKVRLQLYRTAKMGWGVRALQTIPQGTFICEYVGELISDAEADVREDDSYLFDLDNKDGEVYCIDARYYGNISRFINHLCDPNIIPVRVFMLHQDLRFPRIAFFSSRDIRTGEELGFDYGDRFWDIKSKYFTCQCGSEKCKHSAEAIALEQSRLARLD
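G9a (20 nM) preincubated 15 min RT with compounds, then 500 nM biotinylated H3K9 peptide and 20 uM SAM added; 2 h RT reaction. Monomethyl-H3K9 product detected by AlphaScreen with anti-H3K9me1 antibody, streptavidin donor and anti-rabbit IgG acceptor beads.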
JMJD2A Tudor inh = inhibitors of human JMJD2A Tudor domain. AlphaScreen JMJD2A-Tudor / H3K4me3 peptide binding. O75164. 4.4% of 390,000 active. Potency, µM (top dose mostly 114 µM), inactives show top-dose activity change, negative = inhibition, most hits filed as inhibitors. AID 504339; also: % is scaled to controls: 0 for no effect and ±100 for the full control effect; nearly all actives have a fitted effect of over 50% in size
HP1b binding inh = blocks HP1-beta chromodomain binding to methylated histone tails | P83916 | AlphaScreen HP1-beta / biotin-H3K9me3 peptide binding | Potency, µM (doses to about 114 µM), inactives show at the highest dose activity change, negative = inhibition, actives largely listed as inhibitors | 0.56% of 390,000 active; also: nearly all actives have a fitted effect of over 70% in size
Target sequence (P83916 whole entry, looked up): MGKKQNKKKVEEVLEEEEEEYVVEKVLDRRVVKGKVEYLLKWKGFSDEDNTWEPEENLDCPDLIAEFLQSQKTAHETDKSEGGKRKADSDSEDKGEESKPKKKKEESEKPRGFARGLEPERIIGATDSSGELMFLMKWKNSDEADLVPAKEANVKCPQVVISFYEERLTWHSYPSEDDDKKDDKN
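HP1-beta protein (50 nM final) preincubated 30 min at room temperature with biotinylated H3(1-18)K9me3 peptide (50 nM) in PBS pH 7.4, 0.01% Tween-20, then compound added for 30 min. AlphaScreen streptavidin donor/nickel chelate acceptor beads (10 ug/mL final), 30 min dark, luminescence read.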
BAZ2B inh = BAZ2B (human) inhibition | Q9UIF8 | AlphaScreen BAZ2B-H3K14Ac peptide displacement | Potency, µM (top dose mostly 114 µM), inactives show top-dose activity change, negative = inhibition, hits mostly inhibitors | 4.4% of 360,000 active; also: % is scaled to controls: 0 for no effect and ±100 for the full control effect; nearly all actives have a fitted effect of over 60% in size
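Protein-peptide AlphaScreen: BAZ2B 50 nM, b-H3K14Ac 50 nM, 1x PBS pH 7.4 + 0.01% Tween-20. Preincubation 30 min RT; cpd 30 min RT (top 110 uM); beads 20 min RT, light-protected.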
Sfp PPTase inh = Sfp phosphopantetheinyl transferase inhibition | Q9F4F7 | Biochemical Sfp PPTase activity, qHTS | Potency, µM, for inactives: largest response in the series, negative = inhibition, usual class: inhibitors | 3.5% of 310,000 active;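 also: the enzyme is Sfp with the accession as filed and its product quenches rhodamine fluorescence; 0% = enzyme reaction without inhibitor and -100% = no enzyme wells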
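Step 1, compound plus 15 nM Sfp-PPTase, 15 min, room temperature. Step 2, add rhodamine-CoA (5 uM) and BHQ-2-YbbR (12.5 uM). Step 3, read 525/598 nm fluorescence at 0 and 30 min.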
ALOX12 inh = blocks human arachidonate 12S-lipoxygenase | P18054 | purified 12hLO, xylenol orange hydroperoxide absorbance | Potency, µM (titrated, usually from 108 µM), inactives show top-dose activity change, negative = inhibition, hits mostly inhibitors | 1.1% of 580,000 active | AID 1671190; also: % is scaled to controls: 0 for no effect and ±100 for the full control effect
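Purified human 12hLO (150 nM final) in 25 mM Hepes, 0.01% Triton X-100, pH 7.0 was preincubated 15 min at room temperature with compound. Then 40 uM arachidonic acid was added, 30 min. Hydroperoxide was read by Fe-XO absorbance ratio 573/405 nm.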
The depositor's hits bear a star; ? = inconclusive; / = no result given; ! = repeats disagree; [ ] = remark or other dose. An excerpt weighted towards active compounds, which were near 8.7% of everything screened. Calls follow the shape of the dose curve; as a rule, active = well fitted curve in the direction sought with a large enough effect; inconclusive = small, poorly fitted or top-dose-only effect, or another doubt; inactive = no such curve, though single readings can be large; an effect the other way counts as inactive or inconclusive. Potency is read from the fitted curve at half-maximal effect.

SMILES	G9a block	JMJD2A Tudor inh	HP1b binding inh	BAZ2B inh	Sfp PPTase inh	ALOX12 inh
COC1=C(OC)C(=O)C(Sc2ccc3ccccc3c2)=CC1=O	/	3.5µM*	4.5µM*	/	/	2µM*
COc1cc(C(=S)N2CCOCC2)ccc1OC(=O)c1ccccc1	40µM*	-10%	13%	-26%	-3%	0%
O=C(O)Cc1cccc(OCCCN(Cc2cccc(C(F)(F)F)c2Cl)CC(c2ccccc2)c2ccccc2)c1	18µM*	/	/	/	45µM*	24µM*!
COc1ccc(-c2cc(-c3n[nH]c(=S)n3-c3cccc4ccccc34)[nH]n2)cc1	35µM*	?	?	?	1%	?
c1ccc(OCCOCCN2CCN(C(c3ccccc3)c3ccccc3)CC2)cc1	10µM*	0.89µM*	?	50µM*	-34%	?
CCCCCSc1nc2sc3c(c2c(=O)n1-c1ccccc1)CCN(C(C)=O)C3	?	-27%	3%	-17%	/	?
CCCN(CC1CC1)C(=O)CNC(N)=O	/	/	/	/	/	-8%
CN1Cc2nc(-c3cc(F)cc(F)c3)ccc2OCC1=O	/	/	/	/	/	17%[176 µM]
O=C1c2ccccc2C(=O)N1c1cccc2cnccc12	/	-4%	/	/	/	/
CCOCCCNC(=O)c1ccc2c(=O)n(CCCOCC)c(=S)[nH]c2c1	10µM*	-11%	35%	-19%	10%	-12%
O=C1C(Cl)=C(NCC2CCCO2)C(=O)N1c1ccccc1 (configuration not stated)	?	9%	42%	-6%	-9%	0%
O=C(CSc1ncc(-c2ccc(F)cc2)o1)Nc1cccc(F)c1	/	/	/	/	/	-4%
O=S1(=O)N=C(N/N=C/c2ccccn2)c2ccccc21	16%	79µM*	35%	35µM*	6%	14%
COc1ccc(/C=C/c2nc(C#N)c(NCCCn3ccnc3)o2)cc1OC	/	/	/	/	/	23%
Cc1cccc(/C=N/NC(=O)c2ccc3c(c2)OCCO3)c1O	37%	/	/	20µM*	4%	-3%
CC(=O)c1c(C)[nH]c(C(=O)OC(c2ccccc2)c2ccc(Cl)cc2)c1C (configuration not stated)	/	/	/	/	/	-51%
Nc1ccc(C(=O)C(=O)c2ccc(N)cc2)cc1	2%	-4%	17%	-4%	6%	267%
COc1ccc(/C=C(/NC(=O)c2ccccc2)c2nc3ccccc3[nH]2)cc1OC	-20%	-14%	16%	1%	-3%	0%
COc1cc(C2NC(=S)NC(O)(C(F)(F)F)C2C(=O)c2cccs2)cc(OC)c1O (configuration not stated)	79µM*	-8%	40%	-2%	-16%	-24%
COc1cc([N+](=O)[O-])ccc1NC(=O)NNC(=O)c1sccc1C	71µM*	-11%	37%	-19%	16%	-15%
CCOc1cccc(OCCCCn2ccnc2)c1	?	6.3µM*	?	50µM*	-12%	?
Cc1cc(C(=O)COC(=O)Cc2ccc(Br)cc2)c(C)n1C	?	-30%	2%	50µM*	/	-8%
O=C(Nc1cccc(NC(=O)c2cc([N+](=O)[O-])ccc2Cl)n1)c1cc([N+](=O)[O-])ccc1Cl	/	?	12%	/	/	/
COc1cccc(CC(=O)N2CCC3(CC2)CC(OC)CCO3)c1 (configuration not stated)	/	/	/	/	/	44%
Cc1ncsc1CCOC(=O)c1cccnc1	?	?	16%	50µM*	0%	-22%
SMILES	G9a block	JMJD2A Tudor inh	HP1b binding inh	BAZ2B inh	Sfp PPTase inh	ALOX12 inh
CCN(CC)c1ccc(-c2nnc(SCC(=O)Nc3ccccc3C#N)n2-c2ccccc2)cc1	10µM*	-30%	19%	-29%	17%	362%
O=[N+]([O-])c1ccc(O)c(/C=N/n2cnc3ccccc32)c1	11%[59 µM]	-21%	-3%	-1%	7%	-7%
COc1ccc(F)c(CN2CCCC(O)(CN3CCC(CCO)CC3)C2=O)c1 (configuration not stated)	/	/	/	/	/	32%
Cc1ccc(CN=c2c([N+](=O)[O-])nn(-c3ccc(Cl)cc3)n2O)cc1	50µM*	?	?	?	?	?
Cc1ccc(C(=O)Oc2cc(-c3ccc4c(c3)OCO4)cc(=O)c3c(C)oc(C)c23)cc1	?	?	8%	?	/	?
Nc1ccc2oc(-c3ccccc3Cl)cc(=O)c2c1O	71µM*	?	3%	?	9%	-10%
COc1ccc(-n2c(Cn3nnc4ccccc43)n[nH]c2=S)cc1	8.9µM*	18µM*	34%	1%	-6%	-3%
NC1=NC(=O)/C(=C\c2ccc(O)c([N+](=O)[O-])c2)S1	?	-15%	-15%	-31%	2%	-10%
O=C(NNC(=O)C1CCCC1)c1ccc(Br)cc1	/	/	/	/	/	24%
CC(C)CSc1n[nH]c(=S)s1	1.8µM*	8.9µM*	28µM*	50µM*	35µM*	22µM*
COc1ccc(OC)c(S(=O)(=O)Nc2ccc3c(c2)CCCN3C(=O)c2cccnc2)c1	/	/	/	/	/	-25%
Cc1ccc(-n2nnnc2SCC(=O)N2Cc3ccccc3CC2C(=O)O)cc1 (configuration not stated)	45µM*	-9%	45%	-16%	10%	0%
COc1ccc(S[C@]2(C(=O)NCC(F)(F)F)CC(=O)N[C@@H]2c2ccc(OC)cc2)cc1	/	/	/	/	/	32µM*
O=C(NCCCn1ccnc1)Nc1ccc(Cl)c(Cl)c1	-4%[59 µM]	?	24%	40µM*	15%	-14%
Cc1cc([N+](=O)[O-])nn1CC(=O)Nc1cccc2nonc12	56µM*	-35%	-5%	?	-26%	-22%
C/C(=N\Nc1nc2c(s1)CCCC2)c1ccc(Cl)cc1	?	?	-23%	45µM*	50µM*	40µM*
Cc1nc(C#N)c(N/N=C/c2cccc(Cl)c2)o1	0%	?	19%	-11%	-6%	40µM*
CC(C)CC[n+]1ccn(-c2nc3ccccc3nc2[N-]S(=O)(=O)c2ccccc2)c1	12%[12.7 µM]	-1%	43%	-24%	79µM*	0%
COc1cc(F)ccc1-c1cc(C(=O)NCCc2cnc[nH]2)c2c(c1)N(C)CCO2	/	/	/	/	/	61%[176 µM]
O=S(=O)(N/N=C\c1cccnc1)c1ccccc1	10µM*	-18%	30%	-1%	24%	-15%

Bioassay records from PubChem.
